In PubChem BioAssay AID1053205 (Broad Institute, 2014) one finds outcome data, which are given here for 36 compounds.

Measured potencies and affinities stand elsewhere. Inconclusive results are not listed. The source made the active and inactive calls.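 How the source made its calls: active means compounds lowering the FRET ratio whose fitted half-maximal concentration is at most twice their top tested dose; inconclusive means flat partial drop between 30 and 70 percent, or bad fit; inactive means the rest.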

The assay addresses Voltage-dependent L-type calcium channel subunit alpha-1D (Homo sapiens) (UniProt Q01668). The assay is described as follows: disruptors of CaV1.3 IQ/ICDI domain association – cell-based, HEK293, YFP-IQ/CFP-ICDI FRET, cherry-picks, dose response (AID 1053205).

Sequence of Voltage-dependent L-type calcium channel subunit alpha-1D (Homo sapiens) (Q01668 whole entry, looked up, the tested form may be a part): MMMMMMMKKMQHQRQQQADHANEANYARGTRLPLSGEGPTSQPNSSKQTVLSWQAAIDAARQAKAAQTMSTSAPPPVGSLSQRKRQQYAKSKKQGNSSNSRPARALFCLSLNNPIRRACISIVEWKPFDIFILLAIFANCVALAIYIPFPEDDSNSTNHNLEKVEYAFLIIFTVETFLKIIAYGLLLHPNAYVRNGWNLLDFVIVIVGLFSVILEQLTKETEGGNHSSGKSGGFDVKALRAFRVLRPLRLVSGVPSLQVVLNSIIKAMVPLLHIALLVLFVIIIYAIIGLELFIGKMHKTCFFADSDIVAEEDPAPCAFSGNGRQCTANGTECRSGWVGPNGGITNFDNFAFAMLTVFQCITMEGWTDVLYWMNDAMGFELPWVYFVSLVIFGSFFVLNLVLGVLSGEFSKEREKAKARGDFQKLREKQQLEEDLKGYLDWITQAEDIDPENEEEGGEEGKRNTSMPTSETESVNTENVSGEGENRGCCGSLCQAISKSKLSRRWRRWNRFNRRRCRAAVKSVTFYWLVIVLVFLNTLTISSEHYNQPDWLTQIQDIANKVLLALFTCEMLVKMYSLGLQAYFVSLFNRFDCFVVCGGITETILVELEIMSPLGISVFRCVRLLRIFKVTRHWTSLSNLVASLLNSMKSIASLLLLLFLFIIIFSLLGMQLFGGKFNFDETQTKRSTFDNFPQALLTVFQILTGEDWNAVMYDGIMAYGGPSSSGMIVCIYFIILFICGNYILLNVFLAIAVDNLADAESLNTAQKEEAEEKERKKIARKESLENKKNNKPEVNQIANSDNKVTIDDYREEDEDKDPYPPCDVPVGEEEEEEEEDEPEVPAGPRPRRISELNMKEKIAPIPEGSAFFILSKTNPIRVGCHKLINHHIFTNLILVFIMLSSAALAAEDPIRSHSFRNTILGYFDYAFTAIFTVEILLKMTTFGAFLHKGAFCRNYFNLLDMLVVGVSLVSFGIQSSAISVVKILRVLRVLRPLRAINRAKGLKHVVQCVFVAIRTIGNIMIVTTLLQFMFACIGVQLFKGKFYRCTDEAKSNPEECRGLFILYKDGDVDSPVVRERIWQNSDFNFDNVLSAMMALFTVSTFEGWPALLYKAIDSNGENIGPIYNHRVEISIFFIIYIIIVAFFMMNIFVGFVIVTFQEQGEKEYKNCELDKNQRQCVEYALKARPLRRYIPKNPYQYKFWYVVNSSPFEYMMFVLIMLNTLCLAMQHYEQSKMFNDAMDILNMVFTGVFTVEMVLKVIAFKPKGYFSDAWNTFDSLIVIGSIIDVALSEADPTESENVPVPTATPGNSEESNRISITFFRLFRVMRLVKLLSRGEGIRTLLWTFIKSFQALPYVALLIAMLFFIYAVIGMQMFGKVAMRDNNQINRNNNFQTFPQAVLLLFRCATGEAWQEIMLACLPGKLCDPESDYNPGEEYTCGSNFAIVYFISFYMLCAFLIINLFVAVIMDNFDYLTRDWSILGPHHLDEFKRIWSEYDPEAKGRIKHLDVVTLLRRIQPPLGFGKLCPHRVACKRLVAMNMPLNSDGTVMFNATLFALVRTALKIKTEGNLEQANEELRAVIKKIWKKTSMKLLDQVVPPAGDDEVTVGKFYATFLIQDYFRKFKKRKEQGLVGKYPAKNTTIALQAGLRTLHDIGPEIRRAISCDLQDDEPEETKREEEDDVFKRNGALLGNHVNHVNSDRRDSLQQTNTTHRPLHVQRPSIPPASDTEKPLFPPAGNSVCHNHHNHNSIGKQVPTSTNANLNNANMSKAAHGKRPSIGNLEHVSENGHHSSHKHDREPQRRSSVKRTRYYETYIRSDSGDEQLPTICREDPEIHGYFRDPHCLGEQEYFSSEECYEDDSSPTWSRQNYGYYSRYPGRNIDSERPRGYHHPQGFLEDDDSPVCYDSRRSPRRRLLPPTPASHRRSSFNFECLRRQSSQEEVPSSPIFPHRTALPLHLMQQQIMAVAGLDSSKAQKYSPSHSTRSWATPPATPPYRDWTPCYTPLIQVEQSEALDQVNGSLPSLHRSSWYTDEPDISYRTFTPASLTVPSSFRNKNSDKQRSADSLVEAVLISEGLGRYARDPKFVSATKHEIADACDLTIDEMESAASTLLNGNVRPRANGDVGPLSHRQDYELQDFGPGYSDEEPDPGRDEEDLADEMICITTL

Turning to `CC(=O)c1cc2ccc(O)cc2oc1=O`, the result was inactive.

With `Cc1c(C(=O)NCc2ccc(Cl)c(Cl)c2)sc(=O)n1Cc1cccc(F)c1`, the result was inactive.

With `O=C(O)c1cccc(NC(=O)c2cn(-c3ccccc3)nc2-c2cccc(Br)c2)c1`, the outcome was inactive.

Take `Cc1cc(OC(=O)c2ccccc2Cl)ccc1N1C(=O)CCC1=O`: the result was inactive.

For `Cc1cc(C)nc(SCC(=O)Nc2ccc(S(=O)(=O)Nc3onc(C)c3C)cc2)n1`, the outcome was inactive.

For the compound `CC1(C)CC(=O)C2=C(C1)OC(N)=C(C#N)[C@@H]2c1ccccc1[N+](=O)[O-]`, the result was inactive.

For the compound `COc1ccc(C[C@H]2CN3C(=NC[C@@H]3Cc3ccccc3)N2CCNC(=O)CCC2CCCCC2)cc1`, the result was inactive.

For `Fc1ccc(-c2nc3ccccn3c2NCc2ccc3c(c2)OCO3)cc1`, the result was inactive.

For `c1ccc(-c2cn3nc4c(nc3n2)CCCC4)cc1`, the result was inactive.

Regarding `S=C(NCC1CCCO1)N1CCN(Cc2ccccc2Cl)CC1` (stereo unspecified), the outcome was inactive.

`CC/C(C)=N\Nc1nc(-c2cc3cc(OC)ccc3oc2=O)cs1`: the result was inactive.

Turning to `CC(C)(C)c1csc(N/N=C/c2ccc(O)cc2)n1`, the outcome was inactive.

Regarding `CSc1ccc(Cn2c(C)c(C(=O)NCCC#N)sc2=O)cc1`, the outcome was inactive.

In the case of `Cc1c(C(=O)NCc2cccc(C(F)(F)F)c2)sc(=O)n1Cc1ccc(C(=O)N(C)C)cc1`, the result was inactive.

As to `Cc1nc(CCNC(=O)Cc2ccc(Cl)cc2)cs1`, the result was inactive.

For the compound `CCOC(=O)c1oc2c(CN3CCN(CCO)CC3)c(O)c(CC)cc2c(=O)c1-c1nc2ccccc2s1`, the result was inactive.

Consider `CCC(Sc1nc(N)c(NC(=O)c2ccc(OC)cc2)c(=O)[nH]1)C(=O)O` (stereo unspecified), for which the result was inactive.

As to `C=CCN1C(=S)CC(c2ccccc2)=Nc2ccccc21`, the result was inactive.

On to `Cc1nc2ccc(S(=O)(=O)Nc3ccc(-c4nc5cccnc5s4)cc3)cc2s1`, for which the result was inactive.

`Nc1ccc2nc(-c3ccccc3)cnc2c1`: the result was inactive.

For the compound `COc1cc(C(=O)OCC(C)=O)cc(NC(=O)c2ccco2)c1OC`, the outcome was inactive.

Turning to `CCOC(=O)C1CCCN(CCCc2ccccc2)C1` (stereo unspecified), the result was inactive.

Take `COCc1cc(C)nc(SCC(=O)Oc2ccc(Cl)cc2)c1C#N`: the result was inactive.

For the compound `Nc1ccc(C#Cc2ccc3c(=O)c4ccccc4oc3c2)cc1`, the outcome was inactive.

With `CN(C)C(=O)CSc1nc2ccc(C(=O)c3ccccc3)cc2[nH]1`, the result was inactive.

On to `CC(=O)N=c1c(C#N)cc2c(=O)n3ccccc3nc2n1CCCOC(C)C`, for which the result was inactive.

`COCCNC(=O)c1cc2c(=O)n3cccc(C)c3nc2n(Cc2ccncc2)c1=N`: the result was inactive.

Consider `COc1ccc(C2c3ccc(O)cc3Oc3ncn4nc(-c5ccccn5)nc4c32)cc1` (stereo unspecified), for which the outcome was inactive.

Turning to `NC(=O)c1cc([N+](=O)[O-])ccc1NCc1cccnc1`, the result was inactive.

As to `Cc1ccc2c(c1)-c1c(cnn1CC(=O)Nc1ccccc1N1CCN(C)CC1)CO2`, the outcome was inactive.

In the case of `COc1ccccc1N1CCN(C2CCC(C)CC2)CC1` (stereo unspecified), the result was inactive.

In the case of `Cc1noc(C)c1-c1ccc(C(=O)NCCc2ccccc2)c2occc12`, the result was inactive.

In the case of `Cc1ccc(OCC(=O)NNc2c3ccccc3nc3ccccc23)cc1`, the result was inactive.

Take `CCc1cccc(C)c1NC(=S)NCc1ccc2c(c1)cc(C)n2C`: the outcome was inactive.

Consider `Nc1nc(-c2cc(O)ccc2[N+](=O)[O-])cc(-c2ccccc2)c1[N+](=O)[O-]`, for which the outcome was inactive.

As to `Cc1ccc(-n2c(C)cc(/C=N/NC(=O)Cn3c4ccccc4c(=O)c4ccccc43)c2C)cc1`, the result was inactive.
